Shown are actives, neighbours in structure and some others; about 7.3% of the full set was active somewhere.
FMDV antiviral = antivirals against foot and mouth disease virus. FMDV antiviral cell-based qHTS. Potency, µM (doses to about 57.9 µM), usual class: inhibitors. 410,000 tested, 1.2% active; calls by dose curve; tested in HEK293T cells; further: read-out not given here; nearly all actives have a fitted effect of over 45% in size
AmpC detergent = AmpC beta-lactamase inhibition with detergent present | AmpC hydrolysis of nitrocefin, absorbance 480 nm, 0.01% Triton | 370,000 tested, 0.041% active | Potency, µM (titrated, usually from 114 µM), hits mostly inhibitors; further: nearly all actives have a fitted effect of over 25% in size
Target sequence (P00811 whole entry, looked up): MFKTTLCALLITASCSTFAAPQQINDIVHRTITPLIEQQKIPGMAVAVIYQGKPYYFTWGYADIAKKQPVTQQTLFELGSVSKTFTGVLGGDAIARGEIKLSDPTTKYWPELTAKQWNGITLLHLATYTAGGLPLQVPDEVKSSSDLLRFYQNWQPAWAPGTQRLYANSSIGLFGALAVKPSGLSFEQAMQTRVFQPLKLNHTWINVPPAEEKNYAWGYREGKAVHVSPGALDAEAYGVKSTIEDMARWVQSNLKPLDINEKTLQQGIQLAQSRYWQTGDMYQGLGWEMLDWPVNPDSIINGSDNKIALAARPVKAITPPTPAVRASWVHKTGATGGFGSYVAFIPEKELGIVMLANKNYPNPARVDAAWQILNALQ
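AmpC (5.3 nM in the dispensed reagent) in 20 mM phosphate pH 7.0 with 0.01% (detergent screen) or 0.0001% Triton X-100 was preincubated with compounds for 15 min at room temperature. Nitrocefin was then added from an 800 uM solution, and hydrolysis was followed at 480 nm.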
AmpC no deterg = AmpC beta-lactamase inhibition without detergent; P00811; Potency, µM (series often up to 57.1 µM), most hits filed as inhibitors; AmpC nitrocefin hydrolysis, absorbance 480 nm, 0.0001% Triton; 330,000 tested, 0.52% active; further: nearly all actives have a fitted effect of over 20% in size
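AmpC (5.3 nM in the dispensed reagent) in 20 mM phosphate pH 7.0 with 0.01% (detergent screen) or 0.0001% Triton X-100 was preincubated with compounds for 15 min at room temperature. Nitrocefin was then added from an 800 uM solution, and hydrolysis was followed at 480 nm.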
HCV inh = inhibitors of hepatitis C virus infection | Huh7.5.1 HCVcc-Cre infection, luciferase reporter, 44 h | Potency, µM (series often up to 41.8 µM), usual class: inhibitors | 340,000 tested, 3.4% active
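Cells (1,000/well) were plated 4 h before compound, then infected with HCVcc-Cre virus (~0.5 moi). After 44 h further culture, infection was read as luciferase luminescence following a 15 min substrate incubation at room temperature.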
HCMV antiviral = blocks human cytomegalovirus replication; HFF cells, HCMV-luciferase reporter, 72 h; active compounds read low; activity change, negative = inhibition, % at 57.5 µM; 410,000 tested, 4.5% active; AID 1259415; in the data active means activity change below about -60%; inconclusive means no clear call, values can overlap the other calls; inactive means above about -39%
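Inhibition of viral replication was scored as loss of reporter luminescence in HFFs infected with HCMV-luciferase (MOI 1 PFU/cell) for 72 h; compounds tested at 2 doses, normalized to buffer and Salinomycin controls.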
Of the large screens only hits and unclear results are named; the others gave an inactive call. Unless noted, the call rests on the fitted dose curve; in most records, active means well fitted curve in the direction sought with a large enough effect; inconclusive means small, poorly fitted or top-dose-only effect, or another doubt; inactive means no such curve, though single readings can be large; an effect the other way counts as inactive or inconclusive.

Cc1ccc(C(=O)NCc2ccc3c(c2)CCN3C(=O)c2ccc(C)cc2)cc1	HCMV antiviral -64 (no result: AmpC no deterg, HCV inh)
O=[N+]([O-])c1ccc(Cl)c2cccnc12	none
O=C(c1ccco1)N1CCCC(c2nc3c(nnn3Cc3ccc(F)cc3)c(=O)[nH]2)C1 (stereo unspecified)	none
Cc1ccc(Nc2ccc(N3CCN(C(=O)c4ccc([N+](=O)[O-])cc4)CC3)nn2)cc1	none (no result: AmpC no deterg, HCV inh)
Cc1ccc(CCNC(=O)c2ccc(CS(=O)(=O)Cc3ccccc3F)o2)cc1	FMDV antiviral inconclusive, HCV inh inconclusive
COc1ccc(CNC(=O)O[C@]23C[C@H]4C(=O)N(c5ccccc5)C(=O)[C@H]4C[C@@]2(O)CN(S(=O)(=O)c2ccc(C)cc2)C3)cc1OC	none (no result: AmpC detergent, AmpC no deterg, HCV inh)
Cc1csc2ncnc(NC3CCN(Cc4ccccc4)CC3)c12	HCV inh 1.8µM, HCMV antiviral inconclusive
CN1CCN(C(=O)C2CCC(CNS(=O)(=O)c3cccc4cccnc34)CC2)CC1 (stereo unspecified)	AmpC detergent inconclusive
COc1ccc(-c2csc(Nc3ccc(C)cn3)n2)cc1	AmpC detergent inconclusive, HCV inh inconclusive
CNC(=O)c1c2c(nc3ccc(Br)cc13)CCCC2	HCV inh 25µM
CN1OC[C@@H]2CN(C(=O)CCc3ccccc3)[C@H](c3cccc(N4CCOCC4)c3)C[C@@H]21	none (no result: AmpC detergent, AmpC no deterg)
Cn1cc(CN2CCC(Oc3ccc(C(=O)N4CCCC4)cc3)CC2)cn1	none
CC(=O)c1c(C)[nH]c(C(=O)N2CCN(c3ccc(F)cc3)CC2)c1C	HCMV antiviral -71.3
Cc1nc(NC(=O)c2ccccc2)sc1-c1cc(C(=O)NCCO)nn1Cc1ccccc1	none (no result: AmpC detergent, AmpC no deterg, HCV inh)
Cc1cnc(-n2ncc(C(=O)NCC3COCCO3)c2C2CC2)nc1-c1cccs1 (stereo unspecified)	none (no result: AmpC detergent, AmpC no deterg, HCV inh, HCMV antiviral)
C=C(C)CNC(=S)N=Nc1c(O)[nH]c2ccc([N+](=O)[O-])cc12	HCV inh 25µM
COc1ccc(CNC(=O)CN2C(=O)CSc3ccc(S(=O)(=O)N(C)C)cc32)cc1	none (no result: AmpC no deterg, HCV inh)
CCCN(CC(=O)Nc1ccccc1C)C(=O)c1ccc(=O)n(Cc2ccccc2)n1	AmpC detergent inconclusive
CCOC(=O)c1c(-c2ccccc2)csc1NC(=O)c1nc(S(=O)(=O)CC)ncc1Cl	FMDV antiviral 14µM, HCMV antiviral -98 (no result: AmpC no deterg, HCV inh)
COc1ccc(OC)c(C2=Nn3c(nnc3-c3cc(C)[nH]n3)SC2)c1	none
NC(=O)CC(NC(=O)c1ccc(Br)cc1)c1ccc(N2CCC(Cc3ccccc3)CC2)c([N+](=O)[O-])c1 (stereo unspecified)	FMDV antiviral inconclusive, HCV inh inconclusive
CCOc1ccc2nc(NC(=O)CS(=O)(=O)c3ccc(Cl)cc3)sc2c1	HCMV antiviral active (no result: AmpC no deterg, HCV inh)
CC1(C(=O)NS(=O)(=O)c2ccc(Cl)cc2)CCN1C(=O)Cc1ccc(Cl)cc1Cl (stereo unspecified)	none (no result: AmpC detergent, AmpC no deterg, HCV inh)
COc1ccc(-c2csc(=Nc3ccccc3)n2CCO)cc1F	FMDV antiviral inconclusive (no result: AmpC no deterg, HCV inh)
Cc1ccc(NC(=O)N2CCCC2C(=O)Nc2c(C)cc(C)cc2C)cc1 (stereo unspecified)	none
CCN(CC)c1ccc(S(=O)(=O)Nc2cc(Cl)ccc2Cl)cc1NC(=S)NC(=O)C1CCCC1	AmpC detergent inconclusive, AmpC no deterg 25µM, HCMV antiviral inconclusive
O=C(N/N=C/c1cnc(N2CCCCC2)s1)c1ccc(C(F)(F)F)cc1	HCV inh 11µM
COc1ccc(Cn2c(CO)cnc2SCC(=O)Nc2ccc3c(c2)OCCO3)cc1	none (no result: AmpC no deterg, HCV inh)
CN(Cc1ccccc1)c1nc(N)c([N+](=O)[O-])c(Nc2cccc(F)c2)n1	HCV inh 11µM
O=C(NC(=S)Nc1ccccc1N1CCCC1)c1cccs1	HCV inh inconclusive
O=C(Nc1ccc(NC(=O)c2ccco2)cc1)c1ccc2c(c1)OCCO2	HCV inh inconclusive, HCMV antiviral -73
O=C(NC1CCCCC1)N1CCC(c2nc(-c3ccc(S(=O)(=O)N4CCCC4)cc3)no2)CC1	FMDV antiviral inconclusive, HCV inh inconclusive, HCMV antiviral -62
O=C(Nc1ccccc1Cl)N1CCN(c2ccc3nnc(-c4ccc(F)cc4)n3n2)CC1	FMDV antiviral inconclusive, AmpC detergent inconclusive, HCV inh inconclusive
O=S(=O)(c1ccc(F)cc1)N1CCN(CC2CC3C=CC2C3)CC1 (stereo unspecified)	FMDV antiviral inconclusive, AmpC detergent inconclusive
Cc1ccc(CS(=O)Cc2ccc(C(=O)NCc3cccs3)o2)cc1 (stereo unspecified)	none
O=C(O)C1CCCN(S(=O)(=O)Cc2ccccc2)C1 (stereo unspecified)	none
COc1cccc(CNC(=O)CSc2nnc3c(n2)[nH]c2ccccc23)c1	FMDV antiviral inconclusive, HCV inh 10µM
O=C(NC(=S)Nc1ccccc1N1CCOCC1)c1cccs1	FMDV antiviral inconclusive, HCMV antiviral -72
CCN(CC)S(=O)(=O)c1ccc(F)c(C(=O)OC2CC(C)OC2=O)c1 (stereo unspecified)	none
Cc1cc(C)c2nc(C(F)(F)F)nc(N3CCN(C(=O)c4ccco4)CC3)c2c1	FMDV antiviral inconclusive, HCV inh 13µM, HCMV antiviral inconclusive (no result: AmpC no deterg)
COc1ccc2[nH]c(=O)c(CN(Cc3cccs3)Cc3nnnn3C(C)(C)C)cc2c1	HCMV antiviral -67
CC(C)(C)OC(=O)N/N=C/c1c[nH]c2ccccc12	none
COc1ccc(N(CC(=O)N2CCN(c3ccc(Cl)cc3)CC2)S(=O)(=O)c2c(C)n[nH]c2C)cc1	HCV inh inconclusive, HCMV antiviral -73
CN(c1ccccc1)c1nc(N)c([N+](=O)[O-])c(Nc2ccc(F)cc2)n1	HCV inh inconclusive
Cc1cc(N2CCN(c3ccccc3)CC2)n2cnnc2n1	none (no result: AmpC no deterg, HCV inh)
O=C(Cc1ccc(Cl)cc1)c1c[nH]c(C(=O)NCc2cccnc2)c1	FMDV antiviral 7.9µM, HCV inh inconclusive
COc1ccc(OC)c(C(=O)N(Cc2cc3cccc(C)c3nc2N2CCC(O)CC2)C2CC2)c1	none (no result: AmpC detergent, AmpC no deterg, HCV inh, HCMV antiviral)
CC(=O)C(=Nc1ccc(Cl)cc1Cl)NNc1cccc(Cl)c1	HCV inh 10µM
O=C(NCCCn1ccnc1)c1cc(-c2ccncc2)nc2ccccc12	none
CCOC(=O)N1CCN(Cc2cc(=O)oc3ccc4ccccc4c23)CC1	FMDV antiviral 20µM
CC(=Nc1ccccc1)C1=C(O)C(Cc2ccccc2)NC1=O (stereo unspecified)	HCMV antiviral -76.4 (no result: AmpC detergent, AmpC no deterg)
Clc1ccc(OCCN2CCCCC2)cc1Cl	none
CCN(c1ccccc1)S(=O)(=O)c1ccc(NC(=O)c2nc(SC)ncc2Cl)cc1	HCMV antiviral -86 (no result: AmpC no deterg, HCV inh)

Source: PubChem BioAssay
